Results reported in PubChem BioAssay (NCATS).
Results filed as inconclusive are left out. Active and inactive are the calls of the source. Calls come from the whole dose curve; as a rule, active = well fitted curve in the direction sought with a large enough effect; inconclusive = small, poorly fitted or top-dose-only effect, or another doubt; inactive = no such curve, though single readings can be large; an effect the other way counts as inactive or inconclusive.

What was measured:
[1] = target: Cellular tumor antigen p53 (Homo sapiens) (UniProt P04637); assay: Primary qHTS for small molecule compounds that upregulate eGFP-tagged delta133p53alpha (in N-terminal) cells. (AID 2060322); settings: NCI-H358 eGFP-delta133p53alpha fluorescence, 24 h; activation: active compounds read high;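 note: series mostly up to about 56 µM; 0% = DMSO vehicle and 100% = reference activator; nearly all actives have a fitted effect of over 75% in size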
Sequence of Cellular tumor antigen p53 (Homo sapiens) (P04637 whole entry, looked up): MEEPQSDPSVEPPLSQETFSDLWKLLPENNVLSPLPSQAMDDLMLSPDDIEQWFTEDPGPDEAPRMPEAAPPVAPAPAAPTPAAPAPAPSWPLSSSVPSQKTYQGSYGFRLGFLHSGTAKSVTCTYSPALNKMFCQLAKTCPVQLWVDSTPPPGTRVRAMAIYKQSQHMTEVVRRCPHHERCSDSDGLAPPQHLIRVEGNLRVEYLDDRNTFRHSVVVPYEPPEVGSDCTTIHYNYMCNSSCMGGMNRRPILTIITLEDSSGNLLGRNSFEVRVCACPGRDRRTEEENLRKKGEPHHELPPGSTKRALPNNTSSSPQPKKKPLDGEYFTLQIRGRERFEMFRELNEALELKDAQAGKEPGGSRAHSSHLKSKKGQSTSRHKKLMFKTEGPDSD
How it was run: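 NCI-H358 cells pre-induced 24 h with 10 ng/ml doxycycline to express N-terminal eGFP-delta133p53alpha, then dosed 24 h at 37C without doxycycline; fixed, Hoechst-stained, GFP intensity by laser scanning cytometry, normalized to DMSO (0%) and 57.5 uM 5-azacytidine (100%).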

[2] = target: Aldehyde dehydrogenase, mitochondrial (Homo sapiens) (UniProt P05091); assay: qHTS for Inhibitors of the Aldehyde Dehydrogenase Family (ALDH2) Primary screen (AID 2061308);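 note: plate controls were vehicle for no effect and reference inhibitor for full effect; nearly all actives have a fitted effect of over 55% in size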
[3] = target: Retinaldehyde dehydrogenase 3 (Homo sapiens) (UniProt P47895); assay: qHTS for Inhibitors of the Aldehyde Dehydrogenase Family (ALDH1A3) Primary screen (AID 2061315);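 note: plate controls were DMSO vehicle for no effect and reference inhibitor for full effect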

CC1(C)CC[C@]2(C(=O)O)CC[C@]3(C)C(=CCC4[C@@]5(C)C[C@@H](O)[C@H](O)[C@@](C)(CO)C5[C@H](O)C[C@]43C)[C@@H]2C1 (some centres not stated)
inactive: activation [1] -19.8% | Potency [2] | Potency [3]

COC1C(=O)CCC2(CO2)C1(O)C1(C)OC1CC=C(C)C (configuration not stated)
inactive: activation [1] -9.82% | Potency [2] | Potency [3]

C[C@@H]1C(=O)OC[C@H]2C(C(=O)O)=C[C@@H]3CC(C)(C)C[C@]312
inactive: activation [1] -6.87% | Potency [2] | Potency [3]

CCCCCOc1ccc(C2SC(=O)NC2=O)cc1OCC (configuration not stated)
inactive: activation [1] 2.33% | Potency [2] | Potency [3]

COc1c2c(c(C)c3c1C(=O)OC3)OC1(C)CC(O)C34OC(OC)(CCC3(C)C1C2)OC4(C)CO (configuration not stated)
inactive: activation [1] 13% | Potency [2] | Potency [3]

CC(C)C(=O)OC[C@H]1O[C@H](O[C@H]2O[C@H](CO)[C@@H](O)[C@H](O)[C@H]2O)[C@H](O)[C@@H](O)[C@@H]1O
inactive: activation [1] -6.11% | Potency [2] | Potency [3]

C/C1=C\CCC(C)CCO[C@@H]2O[C@H](CO[C@@H]3OC[C@H](O)[C@H](O)[C@H]3OC1=O)[C@@H](O)[C@H](O)[C@H]2O (some centres not stated)
inactive: activation [1] -24.1% | Potency [2] | Potency [3]

C=C(C)[C@@H]1CC[C@]2(C)CC[C@]3(C)C(CCC4[C@@]5(C)CC[C@H](O)C(C)(C)C5CC[C@]43C)C12 (some centres not stated)
inactive: activation [1] -19.6% | Potency [2] | Potency [3]

CC1(C)O[C@H]2CC(=O)OC[C@@]23C1=C(O)C(=O)[C@]1(C)C3CC[C@@]2(C)[C@H](c3ccoc3)OC(=O)[C@H]3O[C@]321 (some centres not stated)
inactive: activation [1] -13% | Potency [2] | Potency [3]

Cc1onc(-c2c(F)cccc2Cl)c1C(=O)N[C@@H]1C(=O)N2[C@@H]1SC(C)(C)[C@@H]2C(=O)O
inactive: activation [1] -1.67% | Potency [2] | Potency [3]

O=S(=O)(c1ccccc1)c1cnc2c(N3CCNCC3)cccc2c1
inactive: activation [1] 27% | Potency [2] | Potency [3]

CC(=O)c1c(C)cc(O[C@@H]2O[C@H](CO)[C@@H](O)[C@H](O)[C@H]2O)cc1O
inactive: activation [1] -9.92% | Potency [2] | Potency [3]

C[C@@H]1CC[C@]2(C(=O)O[C@@H]3O[C@H](CO[C@@H]4O[C@H](CO)[C@@H](O[C@@H]5O[C@@H](C)[C@H](O)[C@@H](O)[C@H]5O)[C@H](O)[C@H]4O)[C@@H](O)[C@H](O)[C@H]3O)CC[C@]3(C)C(=CCC4[C@@]5(C)C[C@@H](O)[C@H](O)[C@@](C)(CO)C5CC[C@]43C)C2[C@H]1C (some centres not stated)
inactive: activation [1] -19.6% | Potency [2] | Potency [3]

C=CC(C)(C)C1(CC2NC(=O)C3CCCN3C2=O)C(=O)Nc2cc3c(cc21)C=CC(C)(C)O3 (configuration not stated)
inactive: activation [1] 6.87% | Potency [2] | Potency [3]

CC1=C2C[C@@]3(C)C(CCC[C@@H]3C)C(O)C2(O)OC1=O (some centres not stated)
inactive: activation [1] 0% | Potency [2] | Potency [3]

C=C1CCC(OC(C)=O)C2(C)CC3(O)OC(=O)C(C)=C3CC12 (configuration not stated)
inactive: activation [1] -2.29% | Potency [2] | Potency [3]

CC(C)[C@H]1CCC(CO)=C[C@@H]1/C=C(\CO)C(=O)O
inactive: activation [1] -15.3% | Potency [2] | Potency [3]

CC[C@H]1OC(=O)[C@H](C)[C@@H](O[C@H]2C[C@@](C)(OC)[C@@H](O)[C@H](C)O2)[C@H](C)[C@@H](O[C@H]2O[C@H](C)C[C@H](N(C)C)[C@H]2O)[C@](C)(O)C[C@@H](C)C(=O)[C@H](C)[C@@H](O)[C@]1(C)O
inactive: activation [1] 9.67% | Potency [2] | Potency [3]

CC1OC(O[C@H]2CC[C@@]3(C)C(CC[C@]4(C)C3CC=C3C5CC(C)(C)CC[C@]5(C(=O)OC5OC(CO)C(OC6OCC(OC7OCC(O)C(O)C7O)C(O)C6O)C(O)C5O)CC[C@]34C)C2(C)C)C(O)C(O)C1OC1OC(CO)C(O)C(OC2OC(CO)C(O)C(O)C2O)C1O (some centres not stated)
inactive: activation [1] 9.16% | activity change, negative = inhibition [2] 8.06% [at 11.2 µM] | activity change, negative = inhibition [3] 8.31% [at 11.2 µM]

Cc1ccc(C(C)C)c(O[C@@H]2O[C@H](CO)[C@@H](O)[C@H](O)[C@H]2O)c1
inactive: activation [1] -1.53% | Potency [2] | Potency [3]

COc1ccc(CN2C(=O)C(=O)c3cc(S(=O)(=O)N4CCC[C@H]4COc4cccnc4)ccc32)cc1
inactive: activation [1] 19.7% | Potency [2] | Potency [3]

C[C@]12CCC(=O)C=C1[C@@H](O)C[C@@H]1[C@@H]2[C@@H](O)C[C@@]2(C)[C@H]1CC[C@]2(O)C(=O)CO
inactive: activation [1] 16.3% | Potency [2] | Potency [3]

CN(C)CC#CCCC(=O)C(O)(c1ccccc1)C1CCC1 (configuration not stated)
inactive: activation [1] 8.33% | Potency [2] | Potency [3]

CCC(=O)OCC(=O)[C@@]1(OC(=O)CC)[C@@H](C)C[C@H]2[C@@H]3CCC4=CC(=O)C=C[C@]4(C)[C@@]3(F)[C@@H](O)C[C@@]21C
inactive: activation [1] -5% | Potency [2] | Potency [3]
